This is an account of results in PubChem BioAssay (Tox21).

The structures appear in SMILES notation. Records with an inconclusive call do not appear. Values without a mark were called inactive. Activity calls are given as the source filed them. Unless noted, calls come from the whole dose curve; as a rule, active = well fitted curve in the direction sought with a large enough effect in the repeat runs; inconclusive = weak or mixed curves; inactive = no such curve, though single readings can be large; an effect the other way counts as inactive or inconclusive.

Test [1] is described as follows: qHTS assay to identify aromatase inhibitors - cell viability counter screen (AID 743084).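 Note: cells stimulated with testosterone during compound exposure; nearly all actives have a fitted effect of over 55% in size.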 On the technique in general: qHTS replaces the single test concentration by a dilution series.
The target in test [2] is Aryl hydrocarbon receptor (Homo sapiens) (UniProt P35869). Put plainly: qHTS assay to identify small molecule that activate the aryl hydrocarbon receptor (AhR) signaling pathway (AID 743085).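 For activation: HG2L7.5c1 human HepG2 liver cells with stably integrated DRE-driven firefly reporter; series mostly up to about 70 µM.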 Note: nearly all actives have a fitted effect of over 15% in size. Note: potency is the fitted concentration of half-maximal effect. Summed up: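 Reporter assay in engineered HepG2 line HG2L7.5c1, whose plasmid carries twenty dioxin responsive elements upstream of firefly luciferase. Treatment lasted 24 h at 37C; ONE-Glo luminescence gauged induction.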
Sequence of Aryl hydrocarbon receptor (Homo sapiens) (P35869 whole entry, looked up): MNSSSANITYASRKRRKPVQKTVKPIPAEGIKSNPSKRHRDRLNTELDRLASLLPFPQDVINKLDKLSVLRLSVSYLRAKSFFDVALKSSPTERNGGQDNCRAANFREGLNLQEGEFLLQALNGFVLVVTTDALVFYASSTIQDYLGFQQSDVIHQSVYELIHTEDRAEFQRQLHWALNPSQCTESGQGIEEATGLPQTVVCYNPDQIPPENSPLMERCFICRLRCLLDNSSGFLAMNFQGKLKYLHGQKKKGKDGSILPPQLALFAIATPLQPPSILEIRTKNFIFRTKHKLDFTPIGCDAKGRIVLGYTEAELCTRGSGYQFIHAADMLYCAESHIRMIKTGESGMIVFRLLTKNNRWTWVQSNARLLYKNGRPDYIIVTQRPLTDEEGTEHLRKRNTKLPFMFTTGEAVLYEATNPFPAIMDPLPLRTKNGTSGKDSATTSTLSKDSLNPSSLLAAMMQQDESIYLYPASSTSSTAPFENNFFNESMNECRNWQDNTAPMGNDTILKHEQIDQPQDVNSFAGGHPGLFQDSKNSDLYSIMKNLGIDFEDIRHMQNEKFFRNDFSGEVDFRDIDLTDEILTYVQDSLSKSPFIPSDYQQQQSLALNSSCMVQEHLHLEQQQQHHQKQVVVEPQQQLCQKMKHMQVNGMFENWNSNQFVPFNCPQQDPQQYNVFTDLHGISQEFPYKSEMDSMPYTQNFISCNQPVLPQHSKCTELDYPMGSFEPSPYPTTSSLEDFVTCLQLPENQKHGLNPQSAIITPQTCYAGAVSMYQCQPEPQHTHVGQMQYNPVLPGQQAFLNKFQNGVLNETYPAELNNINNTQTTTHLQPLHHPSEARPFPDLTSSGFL

A short description of test [3]: qHTS assay to identify small molecule that activate the aryl hydrocarbon receptor (AhR) signaling pathway - cell viability counter screen (AID 743086).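 Note: HepG2 liver cells carrying the AhR DRE luciferase reporter; series mostly up to about 70 µM; nearly all actives have a fitted effect of over 45% in size.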 The essentials:
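Cytotoxicity counter screen: CellTiter-Fluor signal (30 min, 37 C) in 4000 HepG2 cells/well carrying the DRE-luciferase reporter, following 24 h compound exposure at 37 C.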

Test [4] is described as follows: qHTS assay to identify small molecule phospholipidosis (PLD) inducers (AID 1259344; active = well fitted curve in the direction sought with a large enough effect; an effect the other way counts as inactive or inconclusive). Summed up: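 Fluorescent phospholipid staining (LipidTOX Red) measured by automated microscopy in fixed HepG2 cells after 24 h treatment; nuclei counterstained with Hoechst 33342; amiodarone as reference inducer.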
Test [5] has as its target Nuclear receptor subfamily 1 group I member 2 (Rattus norvegicus) (UniProt Q9R1A7). Put plainly: Rat pregnane X receptor (rPXR) activation by small molecules, qHTS assay (AID 1346983). Note: nearly all actives have a fitted effect of over 20% in size. Note: potency is the fitted concentration of half-maximal effect. Conditions: rPXR luciferase reporter cells, One-Glo luminescence, 24 h; max activation: active compounds read high. The essentials:
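Luminescent readout (One-Glo luciferase, 30 min room temperature) followed 24 hr compound treatment at 37 C of rPXR cells plated 2,000 per well and preincubated 5hr; qHTS format with compounds delivered in DMSO.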

For test [6], the target named is Nuclear receptor subfamily 1 group I member 2 (Homo sapiens) (UniProt O75469). In words: CYP3A4 induction through human pregnane X receptor (PXR) by small molecules, qHTS assay (AID 1346984). Note: nearly all actives have a fitted effect of over 40% in size. Note: potency is the fitted concentration of half-maximal effect. Summed up: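 Luminescence readout: luciferase signal after One-Glo (30 min, room temperature), following 3 h at 37C with 3uM final Luciferin-IPA P450 substrate. Cells were DPX-2 (HepG2, PXR/CYP3A4-luc co-transfected) dosed for 24 h.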

The target of test [7] is Peroxisome proliferator-activated receptor gamma (Homo sapiens) (UniProt P37231). Put plainly: qHTS assay to identify small molecule agonists of the peroxisome proliferator-activated receptor gamma (PPARg) signaling pathway (AID 743094; active = well fitted activation curve with a large enough effect in the signal ratio in the repeat runs, not every such curve was filed as active; the % refers to the signal ratio). Summed up: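 Beta-lactamase FRET fluorescence was the read-out after a 1 h room-temperature substrate step, following 17 h compound treatment at 37C of HEK293H cells expressing a UAS-driven bla reporter responsive to PPARg.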
Sequence of Peroxisome proliferator-activated receptor gamma (Homo sapiens) (P37231 whole entry, looked up): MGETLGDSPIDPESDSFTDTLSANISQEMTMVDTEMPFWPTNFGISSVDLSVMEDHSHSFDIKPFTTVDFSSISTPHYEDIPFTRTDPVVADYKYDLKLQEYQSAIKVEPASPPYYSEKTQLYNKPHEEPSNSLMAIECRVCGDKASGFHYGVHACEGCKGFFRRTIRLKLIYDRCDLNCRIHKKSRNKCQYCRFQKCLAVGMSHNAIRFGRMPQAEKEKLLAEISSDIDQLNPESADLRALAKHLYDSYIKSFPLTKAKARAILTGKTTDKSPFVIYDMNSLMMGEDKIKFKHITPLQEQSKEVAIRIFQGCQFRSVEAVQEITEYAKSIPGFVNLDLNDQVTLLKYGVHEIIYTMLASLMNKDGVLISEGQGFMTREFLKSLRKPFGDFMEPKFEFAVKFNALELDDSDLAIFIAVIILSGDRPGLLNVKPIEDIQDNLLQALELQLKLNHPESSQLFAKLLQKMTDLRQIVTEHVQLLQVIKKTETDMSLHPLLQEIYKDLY

For test [8], the target named is Nuclear receptor subfamily 1 group I member 2 (Homo sapiens) (UniProt O75469). In words: Human pregnane X receptor (PXR) activation by small molecules, qHTS assay (AID 1346985). Note: nearly all actives have a fitted effect of over 40% in size. The essentials: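 DPX-2 cells (HepG2 co-transfected with a PXR response element and a CYP3A4-promoter luciferase construct) were seeded at 2,000 per well, rested 5 hr at 37C, then exposed to DMSO-dissolved compounds for 24 hr. Activation was read as luciferase luminescence.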
% is set by controls: 0 for no effect and ±100 for the full control effect.

Sequence of Nuclear receptor subfamily 1 group I member 2 (Rattus norvegicus) (Q9R1A7 whole entry, looked up): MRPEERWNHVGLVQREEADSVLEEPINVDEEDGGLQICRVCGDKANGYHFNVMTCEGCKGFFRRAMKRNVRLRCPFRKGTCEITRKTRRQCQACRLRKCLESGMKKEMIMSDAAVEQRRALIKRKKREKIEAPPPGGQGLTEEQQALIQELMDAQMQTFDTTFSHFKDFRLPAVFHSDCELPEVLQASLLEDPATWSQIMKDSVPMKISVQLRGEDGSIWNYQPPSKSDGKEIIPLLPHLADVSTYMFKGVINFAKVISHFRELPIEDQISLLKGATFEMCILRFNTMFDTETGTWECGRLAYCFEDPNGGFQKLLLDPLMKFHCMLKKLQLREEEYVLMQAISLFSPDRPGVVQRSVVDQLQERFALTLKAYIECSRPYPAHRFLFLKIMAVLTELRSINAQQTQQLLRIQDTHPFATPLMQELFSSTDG

Turning to `CCC(=O)O[C@]1(C(=O)CCl)[C@@H](C)C[C@H]2[C@@H]3C[C@H](F)C4=CC(=O)C=C[C@]4(C)[C@@]3(F)[C@@H](O)C[C@@]21C`, the Potency result in test [1], in test [3] and in test [4] was “inactive” in each case. Further, the Potency in test [2] was 3.35 µM (active); in test [5] it was 0.447 µM (active); in test [6], 1.58 µM (active).

Consider `CC(CN1c2ccccc2Sc2cccnc21)N(C)C` (stereo not drawn), for which the Potency result in test [1], in test [2], in test [3], in test [7] and in test [4] was “inactive” in each case. Besides, in test [5], the max activation is -2.44%. Moreover, the Potency in test [6] is 3.98 µM (active).

`CC(C)(C)C(=O)OCOC(=O)[C@@H]1N2C(=O)[C@@H](N=CN3CCCCCC3)[C@H]2SC1(C)C`: the Potency entry in test [2], in test [3], in test [7], in test [4], in test [6] and in test [8] was “inactive” in each case. In test [5], the max activation was -0.301%.

For the compound `CC1(C)[C@@H]2CC[C@@]1(C)[C@H](OC(=O)CSC#N)C2`, the Potency result in test [1], in test [2], in test [3], in test [7], in test [4] and in test [6] was “inactive” throughout. The max activation in test [5] is 7.49%.

For the compound `CCCOc1ccc2nc(NC(=O)OC)sc2c1`, the Potency result in test [1], in test [3], in test [7], in test [4] and in test [6] was “inactive” in each case. For the same compound, the Potency in test [2] was 4.22 µM (active); in test [5], 2.51 µM (active).

As for `CN1CCN(C(c2ccccc2)c2ccc(Cl)cc2)CC1` (stereo not drawn), the Potency result in test [2], in test [7], in test [4], in test [6] and in test [8] was “inactive” in each case. Besides, the max activation in test [5] was -0.288%.

Turning to `CNc1cc(OC)c(C(=O)N[C@H]2CCN(Cc3ccccc3)[C@H]2C)cc1Cl`, the Potency entry in test [1], in test [2], in test [3], in test [7], in test [4] and in test [6] was “inactive” throughout. Further, the max activation in test [5] was -1.71%.

Consider `CSc1nc2cc(Oc3cccc(Cl)c3Cl)c(Cl)cc2[nH]1`, for which the Potency result in test [1], in test [3], in test [7], in test [4] and in test [6] was “inactive” in each case. Moreover, the max activation in test [5] was -0.842%.

For `CC(/C=C/C=C(\C)C(=O)O[C@@H]1O[C@H](CO[C@@H]2O[C@H](CO)[C@@H](O)[C@H](O)[C@H]2O)[C@@H](O)[C@H](O)[C@H]1O)=C\C=C\C=C(C)\C=C\C=C(/C)C(=O)O[C@@H]1O[C@H](CO[C@@H]2O[C@H](CO)[C@@H](O)[C@H](O)[C@H]2O)[C@@H](O)[C@H](O)[C@H]1O`, the Potency entry in test [3], in test [4], in test [6] and in test [8] was “inactive” each time. In addition, the max activation in test [5] is -0.182%.

Turning to `C=Cc1c(C)c2cc3nc(cc4[nH]c(cc5nc(cc1[nH]2)C(C)=C5CCC(=O)OC)c(CCC(=O)O)c4C)[C@@]1(C)C3=CC=C(C(=O)OC)[C@H]1C(=O)OC`, the Potency entry in test [3], in test [7], in test [4], in test [6] and in test [8] was “inactive” each time. In addition, the max activation in test [5] was -3.53%.

As to `CCC(C)[C@@H](N)C(=O)O` (stereo partly drawn), the Potency entry in test [1], in test [2], in test [3], in test [7], in test [4] and in test [8] was “inactive” each time. Further, in test [5], the max activation was -2.74%.

Turning to `[O]=[Bi][O][Bi]=[O]`, the Potency entry in test [1], in test [2], in test [3], in test [4] and in test [8] was “inactive” each time. The max activation in test [5] was -2.85%.

Take `CCCCC[C@H](O)/C=C/[C@H]1[C@H](O)CC(=O)[C@@H]1CCCCCCC(=O)O`: the Potency entry in test [1], in test [2], in test [3], in test [4] and in test [8] was “inactive” in each case. The max activation in test [5] is -0.783%.

On to `O=C(O)c1nc(=O)[nH]c(=O)[nH]1`, for which the Potency entry in test [1], in test [4] and in test [8] was “inactive” each time. Besides, the max activation in test [5] was -2.15%.

On to `CC(C)c1nc(N(C)S(C)(=O)=O)nc(-c2ccc(F)cc2)c1/C=C/C(O)CC(O)CC(=O)O` (stereo not drawn), for which the Potency result in test [1], in test [2], in test [3], in test [7], in test [4] and in test [8] was “inactive” in each case. The max activation in test [5] is 0.498%.

On to `CCC(=O)OCC(=O)[C@@]1(OC(=O)CC)[C@H](C)C[C@H]2[C@H]3[C@H]([C@@H](O)C[C@@]21C)[C@@]1(C)C=CC(=O)C=C1C[C@H]3Cl`, for which the Potency entry in test [1], in test [2], in test [3], in test [7], in test [4] and in test [8] was “inactive” in each case. Moreover, in test [5], the Potency is 3.98 µM (active).

Take `CCc1ccc(S(=O)(=O)O)cc1`: the Potency entry in test [1], in test [3], in test [7], in test [4] and in test [8] was “inactive” in each case. In addition, in test [2], the Potency is 11.9 µM (active). In test [5], the max activation is -0.665%.
